According to ChEMBL document CHEMBL3988442, “University of Dundee, Small-Polar-MMV Screening Library” (2021):
About 13,000 (27%) of roughly 48,000 compounds showed an effect of 50% or more. This is one part of the list.

Tested on: Wolbachia pipientis
Experiment: Anti-Wolbachia Cell-Based Screen
Type: functional
Design: scale not given: in the data most compounds retested in dose-response had high values
Settings: 5 µM

Row | SMILES | Percent Effect [%]
1 | Cn1cc(CN2CCCN(C(=O)c3ccc4c(c3)COC4)CC2)cn1 | -5.776
2 | CN(C)C(=O)Cn1c2c(ccc1=O)CC(NCc1ccoc1)CC2.O=C(O)C(F)(F)F (centres undefined) | -9.512
3 | Cc1cc(Cn2cc(C#N)c(=O)c3ccccc32)no1 | 6.304
4 | CC(C)N1CCN(C(=O)C(C)n2cncn2)CC1 (centres undefined) | 90.2
5 | Cc1nnc(SC2CCN(c3sccc3C#N)C2=O)s1 (centres undefined) | 109.2
6 | NC(=O)c1c(NC(=O)C2CCCO2)sc2c1CCc1ccccc1-2 (centres undefined) | 117
7 | CNC(=O)c1cc2c(nc1N(C)C)CCN(S(=O)(=O)C1CC1)CC2.O=C(O)C(F)(F)F | -2.828
8 | CC(C)C(C#N)N1CCN(C(=O)c2cc(-c3ccccn3)no2)CC1 (centres undefined) | -9.203
9 | CN(C)Cc1nc(C(C)(C)NC(=O)c2nc3ccccc3s2)no1 | 8.405
10 | CCc1c(C)nc2n(c1=O)CC(C(=O)Nc1ncccc1C)CS2 (centres undefined) | 124.5
11 | CCc1nc(C2CCCN2CC(=O)Nc2sc(C)c(C)c2C)no1 (centres undefined) | -4.711
12 | Cc1ccnc(NC(=O)c2ccc(Br)o2)c1 | -3.231
13 | COc1c(CNC(c2ccc(F)cc2)C(C)(C)C)c(C)nn1C (centres undefined) | 23.53
14 | CCN(CC)S(=O)(=O)N1CCCC1C(=O)N1CCSCC1 (centres undefined) | 22.8
15 | O=C(Cc1ccsc1)N1CCn2cc(CN3CCCC3)nc2C1 | -4.915
16 | CCOC(=O)N1[C@@H](c2ccco2)[C@@H](C(=O)O)C[C@]12CCCCNC2=O | 122.2
17 | O=C(NC[C@H]1OC[C@@H](NCc2ccccc2F)[C@@H]1O)Nc1ccccc1 | -9.055
18 | O=S(=O)(NCCNc1cc(-n2cccn2)ncn1)c1cccs1 | 12.03
19 | CNS(=O)(=O)c1ccc(C(=O)N2CCCC(n3cccn3)C2)cc1 (centres undefined) | -7.031
20 | Cn1cnc(S(=O)(=O)NCC2(O)CCc3ccccc32)c1 (centres undefined) | -54.8
21 | O=C(Cn1cc(Cl)cn1)Nc1ccc2c(c1)OCCCO2 | -3.42
22 | Cc1nc(-c2cccc(N3CCC(N4CCCC(C#N)C4)CC3)c2)cs1 (centres undefined) | 9.753
23 | O=C(CCn1ccc(=O)[nH]c1=O)N1CCC(Oc2ccccn2)CC1 | 4.456
24 | CCOCc1nc2c(c(NC(CC)c3ccnn3C)n1)CCNCC2 (centres undefined) | -1.595
25 | CCOC(=O)[C@]12CCCN(Cc3nccs3)C[C@H]1CN(CCN(C)C)C2.O=C(O)C(F)(F)F.O=C(O)C(F)(F)F.O=C(O)C(F)(F)F | 8.148
26 | CC(C)C1CN(C(=O)c2cccs2)CCS1 (centres undefined) | -18.38

Row | SMILES | Percent Effect [%]
27 | Cc1cnn(CC2CCN(CC(O)COc3ccccc3)CC2)c1 (centres undefined) | 7.728
28 | Cc1ccccc1N1CCCN(c2ccncn2)CC1 | -18.24
29 | O=S(=O)(NC1CCC2(CC1)OCCO2)c1cccc(Br)c1 | -35.45
30 | CC(C)(C)c1ncc2c(n1)CN(C(=O)c1ccncc1)C2 | 6.547
31 | CCOc1ccc(C(=O)NS(=O)(=O)c2cncc(Br)c2)cc1OC | -12.86
32 | O=C(O)c1ccccc1C1CCN(Cc2ccc(-c3cc[nH]n3)o2)C1 (centres undefined) | 111.1
33 | CCn1nc2nc(SCC(=O)O)cc(C(F)F)c2c1C | 86.56
34 | CN1CCC(c2ncc3c(n2)CCN(C(=O)CC2C=CCC2)C3)CC1 (centres undefined) | -2.125
35 | Cc1ncc(CN2CC[C@@](C)(O)[C@H](Oc3cccc(F)c3)C2)cn1 | 104.1
36 | N#Cc1cccnc1NCc1ccc(S(=O)(=O)NC2CC2)cc1 | -3.149
37 | N#Cc1ccccc1CC1CCCS(=O)(=O)C1 (centres undefined) | 23.18
38 | NC(=O)c1ccc(N2CCCCC2)c(NC(=O)c2ccc(Br)cc2)c1 | 7.886
39 | CC(C)NC(=O)C[C@@H]1CCNC[C@@H]1Cc1cc(-c2ccccc2)on1 | 3.733
40 | O=C(c1nc2c(s1)CCCN2C(=O)C1CC1)N1CCOCC1 | 0.08995
41 | COC(=O)C(C)CN(C)S(=O)(=O)c1c(Br)cc2[nH]c(=O)oc2c1Cl (centres undefined) | 24.19
42 | CSCc1ccc(CNCCCN2CCOCC2)o1 | 3.399
43 | COc1cc(C(=O)NCCS(=O)(=O)N(C)C)c2ccccc2n1 | 5.496
44 | Cc1ccc(CNC(=O)C2CCN(C(=O)c3ccco3)CC2)n1C | 1.7
45 | CN(C)C(=O)[C@@H]1C[C@@H]2CCN(C3CCOCC3)C[C@@H]2O1 | 104.3
46 | CN1CCN(Cc2noc(CCc3nc(-c4ccccc4)no3)n2)CC1 | 3.84
47 | CC(=O)c1sc2nc3c(c(C(F)(F)F)c2c1N)CN(C(C)=O)CC3 | -4.263
48 | O=C(c1cccc(S(=O)(=O)NCCc2ccccn2)c1)N1CCOCC1 | -3.428
49 | Cc1cc(C)n(CC2CN(CC(=O)NC3CCCCC3)CCO2)n1 (centres undefined) | 116.8
50 | CCN(Cc1ccc2c(c1)OCO2)C(=O)CCc1c(C)nc(C)[nH]c1=O | -8.876
51 | Cc1nc(O)cc(C2CCN(C(=O)CN(C)c3ccccc3)CC2)n1 | -2.835
52 | NC(=O)NC(=O)CCn1ccc(-c2ccccc2)n1 | -9.301

Row | SMILES | Percent Effect [%]
53 | Cc1sc2nc(CCN)nc(N3CCN(S(C)(=O)=O)CC3)c2c1C | 5.151
54 | O=C(CC1=CCCCC1)NCc1ccnc(OC2CCOCC2)c1 | 4.75
55 | O=C(NC1CCCN(c2ccc(OC(F)F)cc2)C1)c1ccon1 (centres undefined) | 12.05
56 | COc1cc(CNC(=O)c2csc(Br)c2)ccn1 | 70.51
57 | Cn1ncc2c(NCCCOc3cccnc3)nc(C3CCCC3)nc21 | 15.74
58 | COc1ccc(CN2C[C@H]3CN(Cc4ccncc4)C(=O)[C@H]3C2)cc1.O=C(O)C(F)(F)F.O=C(O)C(F)(F)F | -3.011
59 | Cc1ccc(-c2cc(C(=O)N(C)Cc3noc4c3CCCC4)[nH]n2)s1 | 126
60 | CCCNC(=O)CN1CCOC(c2ccc(Br)cc2)C1 (centres undefined) | -1.206
61 | CN(C)C(=O)N1CCc2c(nnn2C)C1COCc1ccccc1 (centres undefined) | -4.916
62 | CCN(CC1CCOC1)C(=O)c1ccccc1N1CCOCC1 (centres undefined) | 5.823
63 | CNC(=O)c1ncn2c1CN(CCC(C)C)S(=O)(=O)c1ccccc1-2 | 5.918
64 | Cc1cccc(-c2noc(CN3CCC(c4ccn[nH]4)CC3)n2)c1 | -15.7
65 | C[C@]1(O)CCN(Cc2cccnc2)C[C@@H]1Oc1cccc(F)c1 | 99
66 | Cn1c(=O)c2cc(C(=O)NCCOCC(F)(F)F)ccc2n(C)c1=O | 109.9
67 | COc1ccc(C)cc1CN1CCN(Cc2nccn2C)CC1 | -6.315
68 | O=C(c1cnc(NCc2cccnc2)c(Cl)c1)N1CCCCC1 | 2.275
69 | CC(C)c1nc(C2CCCN2CCCc2nc3ccccc3o2)no1 (centres undefined) | 6.375
70 | CCc1ncnc2c1CCN(Cc1cccs1)CC2.O=C(O)C(F)(F)F | -3.657
71 | CNC(=O)CN1CCOCC2(CCCN(CCc3ccccc3)C2)C1.O=C(O)C(F)(F)F.O=C(O)C(F)(F)F (centres undefined) | 95.77
72 | Cc1cc(CNC(=O)NC(C)c2ccc(N3CCOCC3)cc2)no1 (centres undefined) | 1.457
73 | COc1ccc(CC(=O)N2Cc3nccn3CC(CN(C)C)C2)cc1.O=C(O)C(F)(F)F (centres undefined) | 100.3
74 | Cn1cccc1C(=O)N[C@@H]1CN(S(C)(=O)=O)[C@@H]2COC[C@@H]21 | -0.3534
75 | Cc1ccc(NC(=O)C2CSCN2C(=O)c2cnccn2)c(C)c1 (centres undefined) | -0.3998
76 | CNC(=O)c1cccc(CNC(C)c2cc(C)ccc2OC(F)F)c1 (centres undefined) | 2.562
77 | O=C(NCC1CCN(C(=O)c2ccoc2)CC1)c1ccccc1Br | -10.47
78 | CN1CCCC1(CCCc1cccnc1)C(=O)NCc1nccn1C (centres undefined) | 97.51

Row | SMILES | Percent Effect [%]
79 | O=C(N1CCCC1)N1C[C@H]2CCC[C@@]2(COCc2ccccn2)C1.O=C(O)C(F)(F)F | 108.6
80 | O=C(NCCCOC1CCCCC1)C1NCCc2[nH]cnc21 (centres undefined) | -2.739
81 | O=C(NCc1ccccc1)N1Cc2nc(COCC3CC3)oc2C1 | 6.767
82 | Cn1nc(CNC(=O)C2CCC2)cc1C1CC1 | 172.6
83 | CN(C)c1ccc(C(=O)NCC2(c3ccccc3)CCOCC2)cc1 | 9.489
84 | O=C(Cc1ccccn1)N1CCN(C(=O)CC2CCCC2)CC1 | 111.6
85 | CCN(Cc1ccc2c(c1)OCO2)S(=O)(=O)N(C)C | 94.54
86 | COC(=O)CNc1ccc(-c2nc(Cc3ccc(OC)cc3)no2)cn1 | -28.16
87 | Cn1/c(=N/C(=O)CSCC(=O)Nc2nccs2)sc2ccccc21 | -2.902
88 | O=C(NCCOc1ccc2c(c1)CCC2)N1CCS(=O)(=O)CC1 | 35.32
89 | CCCc1nnnn1CC(=O)NCc1cccc(C)c1 | 98.23
90 | Cc1ccc(C(=O)N2C[C@H]3CCC[C@@]3(COCc3cccnc3)C2)s1 | -11.48
91 | Cc1ccc(N2CCC3(CC2)CC(OCC(C)C)C3)nn1.O=C(O)C(F)(F)F | -76.25
92 | CN1CCC(N(C)C(=O)c2cnn(-c3ccccc3Br)c2N)CC1 | 112.2
93 | N#Cc1cccc(S(=O)(=O)N2CCCCC2CCN2CCCC2=O)c1 (centres undefined) | 2.931
94 | CC(C)S(=O)(=O)NC(=O)CC(c1ccccc1)C(F)(F)F (centres undefined) | 0.6807
95 | CCn1cc(N2Cc3nc(N)ncc3C2=O)cn1 | 3.471
96 | O=C(COCC(F)(F)C(F)F)N1CCC2(CCCN(CCO)C2=O)C1 (centres undefined) | -15.14
97 | CC(=O)N1CCN(CC(N)=O)CC(COc2ccccc2)C1 (centres undefined) | 106.5
98 | CCn1cnnc1CCNC(=O)c1ccc(F)c(Br)c1 | -6.891
99 | Cl.Nc1nc(Nc2ccccc2)cc(N2CCNCC2)n1 | 122.8
100 | CSCC(=O)N1CCCN(c2ccccc2C)CC1 | 124.1
101 | Cc1ccc2occ(CN3CCN(c4ncccn4)CC3)c(=O)c2c1 | -23.78
102 | O=C(NCCC1=CCCCC1)NCc1nnc2n1CCC2 | 7.36
103 | Cc1ccc(NC2CCN(C(=O)C(C)n3cncn3)CC2)nn1 (centres undefined) | 101.5
104 | Cc1cccc(N2Cc3nc(=O)[nH]n3C2=O)c1 | 2.871
